Compound activity: PubChem, National Center for Advancing Translational Sciences (NCATS)
Hits are enriched below; roughly 11% of the tested compounds scored in any of these assays.
Tau FP inhib: tau fibrillization inhibition (FP). K18 P301L tau heparin fibrillization, Alexa594 FP, 6 h. hit rate 0.39% among 280,000. Potency, µM (highest dose often 57.7 µM), for inactives: at the top dose activity, negative = inhibition, most hits filed as inhibitors. P10636; also: potency is read from the fitted curve at half-maximal effect; nearly all actives have a fitted effect of over 55% in size
Target sequence (P10636 561-689 P618L limits assumed): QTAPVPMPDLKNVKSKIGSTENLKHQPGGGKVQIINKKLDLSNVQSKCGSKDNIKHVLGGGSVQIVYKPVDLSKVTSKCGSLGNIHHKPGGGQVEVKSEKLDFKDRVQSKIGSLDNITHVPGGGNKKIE
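Quantitative HTS format: compounds meet 15 uM recombinant K18 P301L tau and Alexa 594-tau tracer in 100 mM sodium acetate pH 7; 20 uM heparin triggers fibrillization at 37 C over 6 hr; FP gives the signal.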
Sfp inh: Sfp phosphopantetheinyl transferase inhibition; Q9F4F7; Biochemical Sfp PPTase activity, qHTS; Potency, µM, without a hit: largest response in the series, negative = inhibition, actives largely listed as inhibitors; hit rate 3.5% among 310,000;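 also: the enzyme is Sfp with the accession as filed and its product quenches rhodamine fluorescence; potency is read from the fitted curve at half-maximal effect; 0% = enzyme reaction without inhibitor and -100% = no enzyme wells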
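Reaction rates are the 30-min fluorescence difference (ex 525, em 598 nm) in wells containing 15 nM Sfp, 5 uM rhodamine-CoA and 12.5 uM BHQ-2-YbbR at pH 7.6 with 10 mM MgCl2.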
Tau fluor cs: counter-screen for tau fibril formation inhibitors | hit rate 0.93% among 280,000 | tau K18 P301L Alexa594 fluorescence, heparin fibrillization | Potency, µM (highest dose often 57.7 µM), without a hit: at the highest dose activity change, negative = decrease | AID 1463; also: potency is read from the fitted curve at half-maximal effect; nearly all actives have a fitted effect of over 55% in size
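Human tau K18 P301L (15 uM unlabeled, 0.24 uM Alexa 594-labeled) in 100 mM sodium acetate pH 7 with 20 uM heparin, 6 hr at 37 C. ThT 30 uM added, 1 hr ambient; Alexa 594 FP and total fluorescence read at 555/632 nm.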
Tau fibril ThT: blocks human tau fibril formation measured by thioflavin T. P10636. recombinant tau K18 P301L, heparin-induced fibrillization, ThT fluorescence. Potency, µM (doses to about 57.4 µM), inactives show top-dose activity, negative = inhibition, actives largely listed as inhibitors. hit rate 2.1% among 270,000. AID 1460; also: potency is read from the fitted curve at half-maximal effect; nearly all actives have a fitted effect of over 55% in size
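ThT emission at 510 nm, taken 1 hr after adding 30 uM dye, quantifies aggregates formed when 20 uM heparin acts on human tau K18 P301L for 6 hr at 37 C.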
Coupling enz: coupling enzyme interference in Giardia aldolase counter-screen; coupling enzyme system counterscreen, AmpLite Red fluorescence; activity change, negative = inhibition, % at 58.2 µM, hits read low; hit rate 0.67% among 290,000; AID 2472; in the data active = activity change below about -30%
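Counterscreen lacking aldolase: glyceraldehyde-3-phosphate coupling-enzyme reagent preincubated 10 min at RT with compound (at 57.5 uM final), then substrate/coupling system with AmpLite Red added; fluorescence read at 525/598 nm after 20 min RT.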
G9a block: inhibitors of human histone lysine methyltransferase G9a; hit rate 8.8% among 350,000; G9a H3K9 monomethylation, AlphaScreen, 2 h; Potency, µM (highest dose often 102 µM), for the others: at the top dose activity, negative = inhibition, usual class: inhibitors; also: potency is read from the fitted curve at half-maximal effect; nearly all actives have a fitted effect of over 75% in size
Target sequence (Q96KQ7 913-1193 limits assumed): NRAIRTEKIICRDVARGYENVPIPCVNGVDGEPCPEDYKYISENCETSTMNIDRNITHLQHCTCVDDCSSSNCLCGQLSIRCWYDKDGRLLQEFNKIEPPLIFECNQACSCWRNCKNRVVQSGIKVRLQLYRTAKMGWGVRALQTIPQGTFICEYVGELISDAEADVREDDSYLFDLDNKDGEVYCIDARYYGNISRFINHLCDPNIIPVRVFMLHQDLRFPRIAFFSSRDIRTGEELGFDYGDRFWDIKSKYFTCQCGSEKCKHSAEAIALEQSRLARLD
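Step 1: enzyme (final 20 nM) with compound, 15 min RT. Step 2: substrate peptide 500 nM and SAM 20 uM, 2 h RT. Step 3: anti-H3K9me1 antibody and AlphaScreen beads, 10 min, then plate read.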
An asterisk follows results filed as active; [ ] = dose if it differs, or a comment. Unless noted, calls follow the shape of the dose curve; as a rule, active = well fitted curve in the direction sought with a large enough effect; inconclusive = small, poorly fitted or top-dose-only effect, or another doubt; inactive = no such curve, though single readings can be large; an effect the other way counts as inactive or inconclusive. Unless noted, % is scaled to controls: 0 for no effect and ±100 for the full control effect.

`O=C(O)c1ccccc1NC(=O)C1CCCO1` (centres undefined) gave Tau FP inhib 1.3%, Sfp inh 9.0%, Tau fluor cs 0.6%, Tau fibril ThT 1.9%, Coupling enz 1.1 and G9a block -25.5%[59 µM].
`Cc1cccc(-n2ncc3c2CCCC3NC(=O)CCc2cccnc2)c1C` (centres undefined) gave Sfp inh 7.5%, Coupling enz 1.2 and G9a block 75.3%[59 µM].
CNc1oc(-c2ccccc2)nc1S(=O)(=O)c1ccc(C)cc1 was read as Sfp inh 1.5% and G9a block inconclusive.
Cc1cccc(C)c1NC(=O)NN=C1CCCCC1 was read as Tau FP inhib 13.8%, Sfp inh -4.0%, Tau fluor cs 16.5%, Tau fibril ThT 4.6%, Coupling enz 1.4 and G9a block 9.9%[12.7 µM].
Screening CN(C)S(=O)(=O)c1cccc(C(=O)NCC(C)(C)CNC(=O)c2cccc(S(=O)(=O)N(C)C)c2)c1 returned Sfp inh 5.0%, Coupling enz -0.1 and G9a block -15.7%.
`O=[N+]([O-])c1ccc(C(=S)N2CCN(c3ccc(F)cc3)CC2)cc1` gave Tau FP inhib -0.9%, Sfp inh 15.8µM*, Tau fluor cs -28.2%, Tau fibril ThT inconclusive and Coupling enz -3.9.
C/C(=N/NC(=O)c1ccc(C)s1)c1cccc(NC(=O)c2ccoc2C)c1 was read as Sfp inh 2.8% and G9a block 25.7%.
`CN(C)CCCN(C(=O)c1ccc2c(c1)CCCC2)c1nc2c(F)cccc2s1` gave Tau FP inhib 3.2%, Sfp inh 39.8µM*, Tau fluor cs 9.8%, Tau fibril ThT 9.7%, Coupling enz -37.0* and G9a block inconclusive.
COc1cc(-c2nc3ccccc3nc2-c2ccc(O)c(OC)c2)ccc1O was read as Sfp inh 1.9% and Coupling enz 1.0.
`CCCCN(C(=O)c1ccc(Br)o1)C1CCS(=O)(=O)C1` (centres undefined) gave G9a block 50.1µM*.
Screening O=c1ccc2ccc(Oc3ccc(Cl)cc3[N+](=O)[O-])cc2o1 returned Tau FP inhib -6.6%, Sfp inh 0.5%, Tau fluor cs -29.7%, Tau fibril ThT -13.2%, Coupling enz 1.7 and G9a block 31.6µM*.
`Cc1cc(C)c(C)c(OCCCCN(C)Cc2ccccc2)c1` gave Sfp inh -29.8%, Coupling enz 2.1 and G9a block 10µM*.
For O=C(N/N=C\C=C\c1ccco1)c1cc(-c2ccc3ccccc3c2)n[nH]1 the results were Tau FP inhib 0.2%, Sfp inh 1.7%, Tau fluor cs 6.0%, Tau fibril ThT 6.7%, Coupling enz -1.0 and G9a block 31.6µM*.
For COc1ccc(N2CCN(CC(O)COc3cc(C)ccc3C)CC2)cc1 (centres undefined) the results were Sfp inh -10.5%, Coupling enz 0.0 and G9a block 8.91µM*.
For CCOc1ccc(C2C=C(c3ccc(C)cc3)Nc3ncnn32)cc1 (centres undefined) the results were Tau FP inhib 0.1%, Sfp inh -29.6%, Tau fluor cs -23.2%, Tau fibril ThT -16.6%, Coupling enz 2.2 and G9a block 28.2µM*.
Screening CCOC(=O)c1ccc(NC(=O)CSc2nnc(CNC(=O)c3ccc(OC)cc3)n2CC)cc1 returned Tau FP inhib -1.9%, Tau fluor cs -24.0%, Tau fibril ThT -2.4% and G9a block 1.0%[59 µM].
